Targets with a hit are over-represented here; the source holds about 7,900 in all. About 0.6% of all pairs of compound and target were hits.
Assays:
Assay in all cases: log2 fold change, soluble protein after heating vs DMSO (PISA); higher = thermal stabilisation; K562 cells, 10 uM, 30 min; active = over 0.2 and 3.5 SD of the protein, either way, in both replicates (recomputed)
[1] = compound: C#Cc1cccc(Nc2ncnc3cc(OCCOC)c(OCCOC)cc23)c1 [erlotinib]
Method in brief: (§1)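 Thermal stability values are relative to control samples and come from duplicates. They are expressed as log2 fold changes. For measurement, K562 cells (2×10^6 cells/mL) received 10 μM compound for 30 min, and aliquots were heated for 3 min over 48°C-58°C, pooled, and extracted at 4°C in PBS with 0.5% NP-40. Soluble protein, the supernatant after 21,000xg for 90 min, was quantified by TMTpro 16plex LC-MS/MS with equalised channel sums.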

[2] = compound: C/C(=N\NC(=O)C1=CC(=CC=C1)S(=O)(=O)N2CCOCC2)/C3=C(C=CC(=C3)Cl)O
Method in brief: as §1

[3] = compound: C1=CC(=C(C=C1Cl)C2=NC3=NC=CN=C3C(=N2)NC4=CC=NC=C4)F
Method in brief: as §1

[4] = compound: C1=CC(=CC=C1C2=NC3=C(N2)C=C(C=C3)C(=O)N)OC4=CC=C(C=C4)Cl
Method in brief: as §1

[5] = compound: C1=CC2=C(C=CC(=C2)/C=C\3/C(=O)NC(=NCC4=CC=CS4)S3)N=C1
Method in brief: as §1

[6] = compound: C1=CC2=NC=CN=C2C=C1/C=C/3\C(=O)NC(=O)S3
Method in brief: as §1

[7] = compound: C1=CC=C(C=C1)C2=NC(=C(N2)C3=CC=NC=C3)C4=CC(=C(C=C4)Cl)O
Method in brief: as §1

[8] = compound: C1=CC=C2C(=C1)C3=NNC4=CC=CC(=C43)C2=O
Method in brief: as §1

[9] = compound: C1CCN(C1)C(=O)NC2=CC=CC(=C2)NC3=NC=C(C(=N3)NCCC4=CN=CN4)Br
Method in brief: as §1

[10] = compound: C1CN(CCC1(CC2=CC=C(C=C2)Cl)N)C3=NC=NC4=C3C=CN4
Method in brief: as §1

[11] = compound: C1COCCN1CCN2C3=CC=CC=C3N=C2NC(=O)C4=CC(=CC=C4)[N+](=O)[O-] [IRAK-1-4 Inhibitor I]
Method in brief: as §1

[12] = compound: C=CC(=O)N1CCC[C@@H](n2nc(-c3ccc(Oc4ccccc4)cc3)c3c(N)ncnc32)C1 [ibrutinib]
Method in brief: as §1

[13] = compound: CC(=O)c1cnc2ccc(-c3cc(Cl)c(O)c(Cl)c3)nc2c1N[C@H]1CC[C@H](CN(C)C)CC1
Method in brief: as §1

[14] = compound: CC(C)(C)Cn1c(N)nc2ccc(-c3[nH]c(C(C)(C)C)nc3-c3ccc(F)cc3)nc21 [ralimetinib]
Method in brief: as §1

[15] = compound: CC(C)(O)CC(=O)NCCn1ccc2ncnc(Nc3ccc(Oc4cccc(C(F)(F)F)c4)c(Cl)c3)c21
Method in brief: as §1

[16] = compound: CC(C)C1=C2N=C(C=C(N2N=C1)NCC3=CC=CC=C3)NCCCCCCN
Method in brief: as §1

[17] = compound: CC(C)C[C@@H](C=O)NC(=O)[C@H](CC(C)C)NC(=O)[C@H](CC(C)C)NC(=O)OCc1ccccc1
Method in brief: as §1

[18] = compound: CC(C)N(C[C@H]1O[C@@H](n2cnc3c(N)ncnc32)[C@H](O)[C@@H]1O)[C@H]1C[C@@H](CCc2nc3cc(C(C)(C)C)ccc3[nH]2)C1 [pinometostat]
Method in brief: as §1

[19] = compound: CC1=C(C(CC(=O)N1)C2=CC=C(C=C2)C(F)(F)F)C(=O)NC3=C(C=C4C(=C3)C=NN4)F
Method in brief: as §1

[20] = compound: CC1=C(C2=C(C=C1)C(=O)C3=CC=CC=C3N2CCCN)C
Method in brief: as §1

Measured: log2 fold change

PLIN2 (UniProt Q99541)
UniProt Q99541, sequence (Q99541 whole entry, looked up): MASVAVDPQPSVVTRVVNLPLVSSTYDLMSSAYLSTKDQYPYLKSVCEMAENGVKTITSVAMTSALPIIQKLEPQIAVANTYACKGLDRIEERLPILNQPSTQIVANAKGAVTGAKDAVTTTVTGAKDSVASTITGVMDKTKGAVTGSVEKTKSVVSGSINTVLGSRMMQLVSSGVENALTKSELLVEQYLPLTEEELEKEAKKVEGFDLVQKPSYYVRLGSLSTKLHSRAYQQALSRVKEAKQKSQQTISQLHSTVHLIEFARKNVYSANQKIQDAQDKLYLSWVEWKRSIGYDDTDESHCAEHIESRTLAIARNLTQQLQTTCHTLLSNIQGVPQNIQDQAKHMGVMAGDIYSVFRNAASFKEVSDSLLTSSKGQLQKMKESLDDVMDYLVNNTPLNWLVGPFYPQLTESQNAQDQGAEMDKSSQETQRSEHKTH
active: [16] -1.11
inactive: [1] 0.033 | [2] 0.028 | [3] 0.043 | [4] -0.038 | [5] 0.023 | [6] 0.101 | [7] 0 | [8] -0.089 | [9] 0.028 | [10] -0.068 | [11] 0.058 | [12] 0.055 | [13] 0.005 | [14] -0.065 | [15] -0.083 | [17] -0.014 | [18] 0.007 | [19] -0.031 | [20] -0.022

PRKAB2 (UniProt O43741)
UniProt O43741, sequence (O43741 whole entry, looked up): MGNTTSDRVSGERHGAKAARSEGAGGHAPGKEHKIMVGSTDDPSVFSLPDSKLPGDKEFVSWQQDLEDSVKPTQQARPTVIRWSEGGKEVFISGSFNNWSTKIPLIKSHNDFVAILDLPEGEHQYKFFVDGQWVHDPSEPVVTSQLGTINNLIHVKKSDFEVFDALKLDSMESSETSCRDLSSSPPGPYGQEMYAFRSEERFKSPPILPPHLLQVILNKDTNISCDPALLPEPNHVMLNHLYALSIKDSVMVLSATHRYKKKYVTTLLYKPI
inactive: [1] -0.054 | [2] 0.29 | [3] 0.103 | [4] 0.032 | [5] -0.022 | [6] -0.115 | [7] 0.203 | [8] 0.144 | [9] -0.218 | [10] 0.064 | [11] 0.003 | [12] 0.054 | [13] -0.115 | [14] 0.223 | [15] -0.117 | [16] -0.028 | [17] -0.175 | [18] -0.065 | [19] 0.032 | [20] -0.053

PPM1G (UniProt O15355)
UniProt O15355, sequence (O15355 whole entry, looked up): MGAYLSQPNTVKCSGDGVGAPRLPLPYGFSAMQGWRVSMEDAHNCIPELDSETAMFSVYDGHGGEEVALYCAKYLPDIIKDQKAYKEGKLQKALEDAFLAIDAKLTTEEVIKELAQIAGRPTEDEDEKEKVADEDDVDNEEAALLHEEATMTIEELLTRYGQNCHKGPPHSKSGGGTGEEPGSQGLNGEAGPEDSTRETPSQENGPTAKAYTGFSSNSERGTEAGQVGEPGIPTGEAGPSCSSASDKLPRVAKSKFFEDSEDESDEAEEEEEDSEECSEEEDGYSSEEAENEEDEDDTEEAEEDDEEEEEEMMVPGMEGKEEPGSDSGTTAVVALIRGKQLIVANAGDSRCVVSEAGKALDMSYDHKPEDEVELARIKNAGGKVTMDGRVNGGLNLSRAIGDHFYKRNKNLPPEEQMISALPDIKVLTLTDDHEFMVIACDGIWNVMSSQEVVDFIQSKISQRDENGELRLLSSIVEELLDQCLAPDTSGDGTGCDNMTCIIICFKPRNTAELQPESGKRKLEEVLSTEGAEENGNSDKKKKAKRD
inactive: [1] 0.117 | [2] 0.118 | [3] 0.009 | [4] -0.017 | [5] 0.024 | [6] 0.035 | [7] -0.052 | [8] -0.022 | [9] -0.011 | [10] -0.065 | [11] -0.095 | [12] -0.102 | [13] -0.098 | [14] -0.044 | [15] -0.17 | [16] -0.223 | [17] 0.088 | [18] -0.067 | [19] -0.121 | [20] -0.002

PSMC5 (UniProt P62195)
UniProt P62195, sequence (P62195 whole entry, looked up): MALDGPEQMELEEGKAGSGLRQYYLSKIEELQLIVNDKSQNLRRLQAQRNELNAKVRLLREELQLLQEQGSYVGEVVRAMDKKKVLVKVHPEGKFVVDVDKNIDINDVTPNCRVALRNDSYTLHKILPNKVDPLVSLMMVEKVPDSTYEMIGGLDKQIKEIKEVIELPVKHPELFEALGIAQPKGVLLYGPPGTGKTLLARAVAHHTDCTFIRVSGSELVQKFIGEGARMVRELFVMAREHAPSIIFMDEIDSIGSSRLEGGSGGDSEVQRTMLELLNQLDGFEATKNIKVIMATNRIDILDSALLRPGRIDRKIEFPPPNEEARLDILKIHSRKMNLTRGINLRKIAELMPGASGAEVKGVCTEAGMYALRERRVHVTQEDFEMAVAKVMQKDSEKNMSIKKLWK
inactive: [1] -0.116 | [2] -0.044 | [3] -0.029 | [4] 0.021 | [5] -0.022 | [6] -0.03 | [7] -0.007 | [8] 0.019 | [9] 0.021 | [10] -0.032 | [11] -0.038 | [12] -0.031 | [13] 0.008 | [14] -0.014 | [15] 0.024 | [16] 0.009 | [18] 0.021 | [19] 0.037 | [20] 0.002
active: [17] -0.273

PIP4K2B (UniProt P78356)
UniProt P78356, sequence (P78356 whole entry, looked up): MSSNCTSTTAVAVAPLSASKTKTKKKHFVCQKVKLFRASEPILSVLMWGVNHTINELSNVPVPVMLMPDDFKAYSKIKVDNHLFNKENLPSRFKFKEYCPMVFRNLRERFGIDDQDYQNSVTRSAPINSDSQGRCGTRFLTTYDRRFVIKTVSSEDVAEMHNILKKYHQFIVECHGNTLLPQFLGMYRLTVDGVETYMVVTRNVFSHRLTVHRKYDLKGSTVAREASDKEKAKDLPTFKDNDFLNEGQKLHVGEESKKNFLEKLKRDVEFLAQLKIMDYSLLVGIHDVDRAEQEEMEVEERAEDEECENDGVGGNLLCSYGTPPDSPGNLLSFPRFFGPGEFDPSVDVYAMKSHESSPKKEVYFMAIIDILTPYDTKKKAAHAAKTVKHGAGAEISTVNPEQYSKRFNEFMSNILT
active: [13] 0.856
inactive: [1] 0.16 | [2] -0.022 | [3] 0.082 | [4] -0.083 | [5] 0.017 | [6] 0.244 | [7] 0.104 | [8] 0.096 | [9] 0.13 | [10] 0.037 | [11] 0.254 | [12] 0.01 | [14] 0.005 | [15] -0.149 | [16] 0.033 | [17] -0.034 | [18] -0.014 | [19] -0.11 | [20] 0.065

PRKAA1 isoform 2 (UniProt Q13131)
UniProt Q13131, sequence (Q13131 whole entry, looked up): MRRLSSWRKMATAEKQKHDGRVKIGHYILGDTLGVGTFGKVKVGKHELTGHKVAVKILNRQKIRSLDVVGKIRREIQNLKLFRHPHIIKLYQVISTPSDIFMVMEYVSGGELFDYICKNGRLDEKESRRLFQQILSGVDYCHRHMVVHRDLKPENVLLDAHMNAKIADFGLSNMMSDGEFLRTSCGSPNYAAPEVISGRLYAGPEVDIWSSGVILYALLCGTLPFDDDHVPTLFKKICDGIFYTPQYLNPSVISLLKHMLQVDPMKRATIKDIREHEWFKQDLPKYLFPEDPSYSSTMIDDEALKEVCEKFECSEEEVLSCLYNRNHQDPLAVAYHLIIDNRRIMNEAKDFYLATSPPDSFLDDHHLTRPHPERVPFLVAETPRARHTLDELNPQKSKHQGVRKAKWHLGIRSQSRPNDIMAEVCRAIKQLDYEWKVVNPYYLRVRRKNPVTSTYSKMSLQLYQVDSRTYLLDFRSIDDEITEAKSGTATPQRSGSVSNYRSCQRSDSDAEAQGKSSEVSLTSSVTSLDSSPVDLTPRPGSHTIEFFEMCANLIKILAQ
active: [13] -0.343
inactive: [1] 0 | [2] 0.026 | [3] 0.084 | [4] 0.045 | [5] 0.018 | [6] 0.013 | [7] 0.012 | [8] -0.051 | [9] -0.034 | [10] 0.012 | [11] 0.046 | [12] -0.006 | [14] -0.003 | [15] -0.009 | [16] -0.025 | [17] -0.014 | [18] -0.014 | [19] 0.022 | [20] 0.019

POLR3D (UniProt P05423)
UniProt P05423, sequence (P05423 whole entry, looked up): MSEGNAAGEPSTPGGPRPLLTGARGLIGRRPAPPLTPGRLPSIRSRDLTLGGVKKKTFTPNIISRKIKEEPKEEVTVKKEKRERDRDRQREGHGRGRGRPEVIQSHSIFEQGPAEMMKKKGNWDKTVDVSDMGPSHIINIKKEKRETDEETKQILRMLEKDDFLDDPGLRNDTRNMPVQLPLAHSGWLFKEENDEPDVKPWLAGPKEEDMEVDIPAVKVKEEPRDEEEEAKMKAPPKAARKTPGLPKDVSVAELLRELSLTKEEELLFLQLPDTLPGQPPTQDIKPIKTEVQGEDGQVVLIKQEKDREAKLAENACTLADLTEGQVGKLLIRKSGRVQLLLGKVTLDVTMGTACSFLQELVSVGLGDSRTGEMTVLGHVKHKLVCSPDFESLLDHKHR
inactive: [1] 0.068 | [3] -0.087 | [4] -0.031 | [6] -0.022 | [7] 0.076 | [8] -0.004 | [9] -0.005 | [10] 0.372 | [11] -0.017 | [12] 0.766 | [13] 0.022 | [14] 0.043 | [15] -0.1 | [16] -0.158 | [17] -0.002 | [18] 0.109 | [19] 0.012 | [20] 0.009
active: [2] -0.665 | [5] -0.733

PFDN1 (UniProt O60925)
UniProt O60925, sequence (O60925 whole entry, looked up): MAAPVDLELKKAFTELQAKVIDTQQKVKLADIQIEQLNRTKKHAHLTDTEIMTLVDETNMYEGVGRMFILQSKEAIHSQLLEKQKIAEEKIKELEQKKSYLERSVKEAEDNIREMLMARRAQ
inactive: [1] -0.018 | [2] 0.012 | [3] 0.263 | [4] 0.07 | [5] 0.056 | [6] 0.063 | [7] 0.137 | [8] 0.047 | [9] -0.091 | [10] -0.057 | [11] -0.187 | [12] -0.119 | [13] -0.002 | [14] -0.141 | [15] -0.031 | [16] 0.062 | [17] -0.13 | [18] -0.175 | [19] -0.021 | [20] 0.254

Reference: the supplement of paper PMC10849652
